An excerpt weighted towards active compounds, which were near 19% of everything screened.
IL-1B inflam inh – inflammasome signaling inhibition, IL-1 beta readout. 360,000 compounds, 4.7% hits. AID 743279. THP-1 LPS/ATP IL-1B secretion, AlphaLISA, 16 h; stronger effect = lower value. activity change, % at 57.5 µM; in the data active = activity change below about -50%; inconclusive = mostly about -30% to -49%
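Secreted IL-1B measured by AlphaLISA bead assay after 16 h compound exposure of THP-1 cells; compounds (final up to 57.5 uM) added 1 h before LPS (250 ng/mL) and ATP (1.25 mM) stimulation; lower signal means less secretion.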
TDP1 cell CPT – growth inhibition of DT40 Tdp1-/-;hTDP1 cells with camptothecin (screen for TDP1 inhibitors). Potency, µM (top dose mostly 46.2 µM), without a hit: at the highest dose activity change, negative = growth inhibition, hits mostly inhibitors. AID 686979. chicken DT40 Tdp1-/-;hTDP1 cells + 20 nM CPT, ATP luminescence, 48 h. 420,000 compounds, 12% hits; also: potency is read from the fitted curve at half-maximal effect; nearly all actives have a fitted effect of over 55% in size
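Chicken DT40 Tdp1-/- cells complemented with human TDP1, 400 cells/well, exposed to compounds plus 20 nM camptothecin for at least 48 h at 37 C; viability read as ATP content by CellTiter-Glo luminescence.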
HT1080 IDH1KD tx – toxicity to HT-1080 IDH1 knockdown cells (counter line); 360,000 compounds, 2% hits; HT-1080 IDH1 knockdown viability, ATP luminescence, 48 h; AID 686971; Potency, µM (titrated, usually from 46.1 µM), for the others: top-dose activity, negative = toxicity, most hits filed as cytotoxic;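 also: potency is read from the fitted curve at half-maximal effect; 0% = DMSO wells and -100% = cell-free medium wells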
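HT-1080-IDH1KD cells (IDH1 knocked down), 750/well in RPMI with 5% FBS, treated with compound 48 h at 37 degrees C. Viability by CellTiter-Glo luminescence, normalised to DMSO and no-cell wells; concentration-response curves classed.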
uPA surface inh – blocks generation of uPA at the cell surface | cell surface uPA generation assay, qHTS | Potency, µM (series often up to 38.3 µM), for the others: top-dose activity change, negative = inhibition, actives largely listed as inhibitors | 330,000 compounds, 0.31% hits | AID 540303; active = well fitted inhibition curve with a large enough effect; inconclusive = small, poorly fitted or top-dose-only effect; inactive = no such curve, though single readings can be large or run the other way; tested in mouse RAW 264.7 cells; also: potency is read from the fitted curve at half-maximal effect; nearly all actives have a fitted effect of over 55% in size
DT40 TDP1 no CPT – qHTS for Inhibitors of human tyrosyl-DNA phosphodiesterase 1 (TDP1): qHTS in cells in absence of CPT; DT40 Tdp1-/- hTDP1 cells, no CPT, ATP luminescence, 48 h; AID 686978, 2013; Potency, µM (series often up to 46.2 µM), for the others: at the top dose activity change, negative = growth inhibition, most hits filed as inhibitors; 420,000 compounds, 15% hits; also: potency is read from the fitted curve at half-maximal effect; nearly all actives have a fitted effect of over 55% in size
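Luminescent ATP content (CellTiter-Glo) served as the growth readout. Knockout chicken DT40 cells expressing human TDP1 were exposed to compounds without camptothecin for a minimum 48 hr at 37 °C.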
HT1080-NT tox – kills 2HG-producing HT-1080-NT fibrosarcoma cells. Potency, µM (top dose mostly 46.1 µM), for the others: top-dose activity, negative = less viability, usual class: cytotoxic. HT-1080-NT fibrosarcoma viability, CellTiter-Glo ATP luminescence, 48 h. 360,000 compounds, 1.6% hits;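 also: NT is the 2HG producing partner of a matched IDH1 knockdown line; potency is read from the fitted curve at half-maximal effect; 0% = DMSO-treated cells and -100% = media-only wells without cells; nearly all actives have a fitted effect of over 55% in size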
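Read-out is CellTiter-Glo luminescence after 10 minutes at room temperature, following 48 hours' compound treatment of HT-1080-NT cells (750 cells/well, RPMI, 5% FBS, 37 degrees C).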
* hit, by the source's call; i = inactive; ? = inconclusive; . = not tested or not shown; [ ] = dose if it differs, or a comment. Unless noted, calls follow the shape of the dose curve; as a rule, active = well fitted curve in the direction sought with a large enough effect; inconclusive = small, poorly fitted or top-dose-only effect, or another doubt; inactive = no such curve, though single readings can be large; an effect the other way counts as inactive or inconclusive. Unless noted, % is scaled to controls: 0 for no effect and ±100 for the full control effect.

SMILES	IL-1B inflam inh	TDP1 cell CPT	HT1080 IDH1KD tx	uPA surface inh	DT40 TDP1 no CPT	HT1080-NT tox
COc1ccc(/C=C2/CCc3ccccc3C2=O)cc1CN1CCOCC1	-1	23µM*	-4%	-1%	16µM*	3%
O=C(NC(=S)NNC(=O)c1ccccc1[N+](=O)[O-])c1ccc(Br)cc1	52	-1%	1%	5%	-24%	-16%
O=C(Nc1ccccc1)c1ccccc1C(=O)N1CCCCC1	?	-6%	21%	18%	-7%	12%
CCN(CCCNC(=O)Cn1ncc2c([nH]c3ccc(C)cc32)c1=O)Cc1ccccc1	-27	?	10%	4%	16µM*	0%
Cc1c(Cl)cccc1NC(=O)CSc1nc(=O)[nH]c2c1CCC2	.	-28%	.	.	-24%	.
COc1cc(C(=O)NCC(c2cccs2)N2CCOCC2)c([N+](=O)[O-])cc1OC (stereo not given)	1	2%	-2%	-4%	-21%	2%
CC(OC(=O)CCc1nc2ccccc2c(=O)[nH]1)C(=O)NCc1ccc2c(c1)OCO2 (stereo not given)	4	-22%	-19%	.	-8%	-7%
COc1ccc(C2Nc3ccccc3-n3c(-c4ccccc4)c4c(=O)n(C)c(=O)n(C)c4c32)cc1 (stereo not given)	.	16µM*	.	.	?	.
O=C(Nc1cccc(F)c1)N1CCC2(CC1)CCN(C(=O)c1cnccn1)CC2	.	11%	.	.	-24%	.
C=CCNC(=O)/C(C#N)=C/c1c(N2CCN(c3cccc(Cl)c3)CC2)nc2c(C)cccn2c1=O	-5	?	17%	6%	?	0%
CCCCCCCC(=O)N/N=C/c1cccnc1	5	-22%	8%	-5%	-3%	?
COc1ccc(/C=N/NC(=O)c2cc(-c3ccccc3)nc3ccccc23)c(OC)c1	-24	15µM*	0%	-9%	?	-13%
O=C(Nc1nnc(C2CC2)s1)C1Cc2ccccc2CN1S(=O)(=O)c1cccs1 (stereo not given)	0	21µM*	-8%	5%	16µM*	-8%
Oc1ccc(Nc2ccc3ccccc3c2)cc1	?	18µM*	?	-8%	23µM*	-25%
Cc1nc2ccc(NS(=O)(=O)c3ccc4c(c3)OCCO4)cc2s1	-9	1.8µM*	-12%	-9%	1.5µM*	-7%
CN[C@H]1C[C@H]2c3cc(-c4ccccc4)ccc3CCN2C(=O)[C@H]1[C@H](C)O	0	?	-4%	.	?	?
CCN(CC)CCNC(=O)c1cc2c(=O)n(C)c3ccccc3c2s1	?	18µM*	?	-13%	21µM*	?
CC(=O)Nc1ccc(NS(=O)(=O)c2c(C(=O)N3CCC(C)CC3)c(C)n(C)c2C)cc1	.	-5%	.	.	-9%	.
CCc1ccccc1Oc1nc(NCCOC)nc2cc(-c3ccccc3)sc12	-25	?	4%	.	?	-3%
O=C(CSC1=NCCN1)NC12CC3CC(CC(C3)C1)C2	-100*	26µM*	-21%	-15%	15µM*	-13%
O=C(NC(=S)Nc1nc2c(s1)CCCC2)c1ccccc1	0	?	0%	4%	29µM*	1%
COC(=O)c1ccc([C@H]2Nc3ccc(S(=O)(=O)Nc4cccc(C)c4)cc3[C@H]3C=CC[C@H]32)cc1	.	1.8µM*	.	.	1.2µM*	.
CC(=O)N1CCc2cc(CNS(=O)(=O)c3ccc(Cl)s3)ccc21	.	?	.	.	15µM*	.
COc1ccc(CCNC(=O)Cc2c(C)c3c(cc(C)c4c(C)coc43)oc2=O)cc1OC	.	18µM*	.	.	21µM*	.
Cc1ccc(F)c(S(=O)(=O)NC(=O)C2(C)CCN2C(=O)Cc2cccs2)c1 (stereo not given)	-4	-2%	12%	.	-14%	4%
SMILES	IL-1B inflam inh	TDP1 cell CPT	HT1080 IDH1KD tx	uPA surface inh	DT40 TDP1 no CPT	HT1080-NT tox
COc1ccc(NC(=O)C2Cc3c(-c4ccccc4Oc4ccccc4)ccnc3O2)cc1OC (stereo not given)	-12	9.2µM*	?	.	16µM*	?
CCC(C(=O)NC(=O)NC(C)=O)c1ccccc1 (stereo not given)	.	-11%	.	.	-22%	.
Cc1cc(C)nc(NC(=NCCc2c[nH]c3ccccc23)NC(=O)Nc2ccc(Cl)c(Cl)c2)n1	2	15µM*	-22%	1%	13µM*	-4%
CCOC(=O)N1CCN(C(=O)c2c[nH]c3ccc(S(=O)(=O)N(C)c4ccc(OCC)cc4)cc3c2=O)CC1	-4	-3%	0%	2%	20%	-2%
CC(C)c1nnc(NC(=O)CCS(=O)(=O)Cc2ccccc2)s1	5	-20%	20%	0%	-19%	2%
COc1ccc(CCNCc2cc(C)n(-c3ccc(OC)cc3)c2C)cc1	-29	16µM*	-20%	?	?	-24%
COc1ccc(N(Cc2cc3cc(OC)ccc3[nH]c2=O)C(=O)c2cccnc2)cc1	-13	16µM*	-9%[9.24 µM]	-2%	23µM*	8%
O=C(CCc1nc2sc3c(c2c(=O)[nH]1)CCCC3)Nc1cccc(Cl)c1	-8	?	-16%	-32%	21µM*	-48%
CCc1ccc(OCC2NCCc3cc(OC)c(OC)cc32)cc1 (stereo not given)	-15	?	-9%	6%	18µM*	-14%
CNC(=S)Nc1ccc(N2CCN(c3ccc(C(F)(F)F)cn3)CC2)nc1	-1	?	-3%	2%	26µM*	-6%
O=C(COc1ccc(Cl)cc1)NN=C1CCCCCCC1	-12	16%	0%	-2%	-7%	5%
CC(Cc1c[nH]c2ccccc12)C(=O)NCc1ccco1 (stereo not given)	5	-28%	20%	-2%	-16%	20%
CCC(=O)N1CCc2cc(CNS(=O)(=O)c3cc(OC)ccc3OC)ccc21	.	-1%	.	.	-1%	.
O=C(COC(=O)c1ccccc1C(=O)c1ccc(Cl)cc1)NCCc1ccccc1	i	?	-14%	-9%	?	-4%

Compound activity: PubChem BioAssay, National Center for Advancing Translational Sciences (NCATS)
